# SENP7 block = SENP7 protease inhibitors, primary screen, biochemical, luminescence, uHTS; hit rate 1.5% among 330,000; Sentrin-specific protease 7 (Homo sapiens), Q9BQF6; recombinant SENP7, Z-RLRGG-aminoluciferin luminescence, 40 min; inhibition, % at 5 µM;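 active = inhibition above about 50% at the single test dose, limit read from the data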;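 note: plate controls were DMSO with enzyme for no effect and no enzyme buffer wells for full effect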
# SENP8 block-1 = SENP8 protease inhibitors, primary screen, biochemical, luminescence | Sentrin-specific protease 8 (Homo sapiens), Q96LD8 | purified SENP8, Z-RLRGG-aminoluciferin cleavage | inhibition, % at 10 µM | hit rate 1.2% among 330,000; in the data active = inhibition above about 50%
# SENP6 block = SENP6 protease inhibitors, primary screen, biochemical, luminescence, uHTS. hit rate 1.8% among 330,000. inhibition, % at 10 µM. Sentrin-specific protease 6 (Homo sapiens), Q9GZR1. Recombinant SENP6 catalytic domain, aminoluciferin luminescence;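 active = inhibition above about 50% at the single tested dose, limit read from the data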;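 note: plate controls were DMSO wells with enzyme for no effect and DMSO wells lacking enzyme for full effect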
# Target sequence (Q9GZR1 628-1112 limits assumed): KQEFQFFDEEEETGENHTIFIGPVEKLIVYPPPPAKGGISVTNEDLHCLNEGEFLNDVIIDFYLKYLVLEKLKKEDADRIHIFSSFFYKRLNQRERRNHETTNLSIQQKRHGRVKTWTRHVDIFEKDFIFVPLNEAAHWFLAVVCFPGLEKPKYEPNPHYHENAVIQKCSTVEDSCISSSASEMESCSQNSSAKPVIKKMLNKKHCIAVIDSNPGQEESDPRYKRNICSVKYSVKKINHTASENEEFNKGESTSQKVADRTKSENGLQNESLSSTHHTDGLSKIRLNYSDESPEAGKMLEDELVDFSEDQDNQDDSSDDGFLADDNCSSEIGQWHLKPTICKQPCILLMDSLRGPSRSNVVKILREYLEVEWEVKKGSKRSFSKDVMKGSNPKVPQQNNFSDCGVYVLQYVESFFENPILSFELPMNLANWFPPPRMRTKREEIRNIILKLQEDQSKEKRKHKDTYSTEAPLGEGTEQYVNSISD
# HSP90 inh = HSP90 inhibitors, primary screen, cell lysate, luminescence; inhibition, % at 5.6 µM; Heat shock protein HSP 90 (rabbit reticulocyte lysate; luciferase refolding); Rabbit reticulocyte lysate, luciferase refolding luminescence, 3 h; hit rate 0.91% among 290,000;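 active = inhibition above the screen-wide mean plus 3 SD, computed separately per campaign, cut at about 16% in these data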;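 note: 0% = DMSO wells and 100% = 60 µM geldanamycin wells; inhibitors lower the luminescence because luciferase stays unfolded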
# SENP8 block-2 = human SENP8 protease inhibitors, primary screen, biochemical, fluorescence, Nedd8 protein substrate, uHTS. recombinant SENP8. Sentrin-specific protease 8 (Homo sapiens), Q96LD8. inhibition, % at 20 µM. hit rate 0.64% among 360,000; in the data active = inhibition mostly above about 40%, no sharp cut-off; inactive = mostly below about 27%
# SENP8 conf = SENP8 protease inhibitors, retest, confirmation, biochemical, luminescence, single concentration | shares compounds with SENP7 block | Recombinant SENP8, Z-RLRGG-aminoluciferin luminescence, 60 min | inhibition, % at 12.5 µM | hit rate 40% among 6,200;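 active = mean inhibition across replicates above about 50%, limit read from the data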
# SENP6 confirm = SENP6 protease inhibitors, confirmation, biochemical, luminescence, single concentration | shares compounds with SENP7 block | recombinant SENP6, Z-RLRGG-aminoluciferin luminescence | hit rate 58% among 6,200 | inhibition, % at 12.5 µM
# SENP7 conf = SENP7 protease inhibitors, retest, confirmation, biochemical, luminescence, single concentration | shares compounds with SENP7 block | recombinant SENP7, Z-RLRGG-aminoluciferin luminescence, 40 min | inhibition, % at 12.5 µM | hit rate 69% among 6,200
# Casp3 select = caspase-3 protease inhibitors, confirmation, selectivity assay for SENP inhibitor project, biochemical, single concentration. shares compounds with SENP7 block. purified caspase-3, Z-DEVD-aminoluciferin luminescence, 60 min. inhibition, % at 12.5 µM. hit rate 60% among 6,200;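 active = mean inhibition above about 50%, limit read from the data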;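 note: plate controls were enzyme with DMSO for no effect and wells without caspase-3 for full effect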
# Luc interf = interferes with luciferase luminescence in SENP counter-screen; AID 488919; hit rate 39% among 6,200; inhibition, % at 12.5 µM; Pre-incubated SENP8/Z-RLRGG-aminoluciferin, luciferase luminescence interference; shares compounds with SENP7 block;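 active = mean inhibition above about 50% when retested at one dose, limit read from the data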;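 note: plate controls were DMSO wells with completed reaction for no effect and substrate without enzyme for full effect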
# An asterisk follows results filed as active; i = inactive; · = no result shown. This is a sample that favours compounds with a hit; in the whole collection about 2.8% have one here.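 Rule for the calls, unless noted: active = mean inhibition above about 50% in the one-dose retest (limit read from the data); inactive = the rest.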
SMILES,SENP7 block,SENP8 block-1,SENP6 block,HSP90 inh,SENP8 block-2,SENP8 conf,SENP6 confirm,SENP7 conf,Casp3 select,Luc interf
Cc1ccc(COC(=O)c2nn(C)c(=O)c3ccccc23)cc1,4,1,-10,2,14,·,·,·,·,·
Nc1ccc2oc(-c3ccccc3Cl)nc2c1,77*,68*,91*,7,-240,90*,90*,99*,87*,80*
C[C@@H]1O[C@@H](OC2C(O)C(OCCc3ccc(O)c(O)c3)OC(CO)C2OC(=O)/C=C/c2ccc(O)c(O)c2)[C@H](O)[C@H](O)[C@H]1O (stereo not given in full),-3,-4,0,·,·,·,·,·,·,·
CCC(C)NC(=O)CS(=O)(=O)Cc1nc(-c2cccc(OC)c2)oc1C (stereo not given),-10,4,24,1,7,·,·,·,·,·
O=C(Nc1ccccc1)c1cc2ccccc2o1,98*,95*,97*,13,24,96*,98*,102*,97*,98*
O=C(CNc1ccc2ccccc2c1)N/N=C/c1ccc([N+](=O)[O-])o1,12,7,54*,7,-173,-14,16,-2,-6,-9
N/C(=N\OC(=O)c1ccc(Cl)c(Cl)c1)c1cccnc1,64*,24,67*,1,17,17,22,31,31,15
CCn1c(=O)cc(OCC(=O)NCc2ccc(C)o2)c2ccccc21,2,-4,5,0,4,·,·,·,·,·
O=C(Nc1nncs1)C1COc2ccccc2O1 (stereo not given),-10,-18,-27,3,12,·,·,·,·,·
COc1cc(O)cc2cc3c(c(O)c12)C(=O)CC(C)(O)O3 (stereo not given),13,21,58*,·,11,2,9,17,24,30
CC(C)(C)OC(=O)C[C@H]1C/C=C\C[C@@H](CC(=O)NCCO)C(=O)NC[C@H](c2ccccc2)OC1=O,-8,2,-19,·,0,·,·,·,·,·
O=C(Cn1ccc(NC(=O)OCc2ccccc2)nc1=O)NCC1CCCO1 (stereo not given),-13,-5,-12,·,11,·,·,·,·,·
COc1cc([N+](=O)[O-])ccc1N=Nc1c(N)[nH]n(-c2ccccc2)c1=O,12,17,6,4,25,·,·,·,·,·
C/C(=N\NC(=O)CNc1cccc2ccccc12)c1ccccc1,19,54*,73*,0,-351,0,4,10,1,0
COc1cccc(NC(=O)c2ccc(CN3CCOCC3)cc2)c1,39,12,50*,3,8,27,21,57*,63*,34
Cc1nn(-c2ccccc2)c(C)c1/C=N/NC(=O)CSc1nnc(-c2ccccc2)n1-c1ccc(Cl)cc1,4,1,-15,-4,8,·,·,·,·,·
Cc1ccnc(NC(=O)CCC(=O)c2cccs2)c1,56*,75*,87*,·,-31,92*,91*,99*,95*,91*
COc1ccccc1NC1=C(N2CCCCC2)C(=O)c2ccccc2C1=O,47,73*,74*,5,88*,43,91*,72*,97*,-4
CN(C)c1ccc(/C=N/NC(=O)c2ccco2)cc1,49,27,65*,5,-290,46,48,81*,83*,40
Cc1cc(C)nc(NC(=O)CSc2nc3cc(Cl)ccc3s2)n1,-4,0,-12,3,18,·,·,·,·,·
O=C(Nc1ccc2c(c1)CCC2)c1ccccc1F,80*,70*,92*,9,33,11,86*,99*,85*,85*
c1ccc(CNc2ncnc3c2cnn3-c2ccccc2)cc1,5,1,-7,-1,11,·,·,·,·,·
Cc1cccnc1Nc1nc(-c2ccc(O)c(O)c2)cs1,66*,92*,92*,7,11,89*,89*,96*,45,86*
C=CCOC(=O)c1sc(NC(=O)c2ccco2)nc1C,56*,15,49,2,-43,12,16,18,31,5
CC(=O)CC1OC(=O)C(Br)=C1NCc1ccccc1 (stereo not given),-1,-10,-1,0,12,·,·,·,·,·
SMILES,SENP7 block,SENP8 block-1,SENP6 block,HSP90 inh,SENP8 block-2,SENP8 conf,SENP6 confirm,SENP7 conf,Casp3 select,Luc interf
Cn1c(=O)c2[nH]c(C3CCC3)nc2n(C)c1=O,·,·,·,·,1,·,·,·,·,·
C=C(C)CN(CC)c1nc(N)c2c(N)nc3c(c2c1C#N)CC(=O)N3C12CC3CC(CC(C3)C1)C2,27,86*,85*,3,-210,-10,-5,-10,-11,-7
O=C(Nc1ccc(F)cc1F)c1ccc2c(=O)n3c(nc2c1)CCC3,61*,26,64*,·,9,47,52*,80*,86*,40
COc1cc2c(cc1NC(=O)CSc1nnc(Cc3cccs3)n1C)oc1ccccc12,5,-11,-25,4,14,·,·,·,·,·
O=C(/C=C/c1ccc2c(c1)OCO2)Nc1ccc(Cl)cn1,54*,-2,4,0,-373,-27,-17,9,6,-3
Cc1ccc(NC(=O)c2ccc(Cn3cc(Br)cn3)o2)cc1,3,-11,-4,6,11,·,·,·,·,·
Cc1cc(Cl)ccc1OCC(=O)Nc1ccccc1NS(=O)(=O)c1cccs1,-4,-1,-17,0,27,·,·,·,·,·
CCOc1nc(-c2ccccc2)ccc1-c1noc(-c2cccs2)n1,-8,-13,-13,0,-101,·,·,·,·,·
O=C(Cn1c(=O)n(-c2ccc(F)cc2)c(=O)c2sccc21)N1CCCC1,-8,-4,-9,7,1,·,·,·,·,·
C/C(=N\OC(=O)c1ccc(Cl)cc1)c1nccs1,88*,28,72*,-2,8,28,28,65*,41,32
COc1cc(NS(=O)(=O)c2ccc(NC(=O)/C(=C/c3ccccc3Cl)NC(=O)c3ccccc3)cc2)nc(OC)n1,4,3,64*,-1,17,-20,-17,-3,-7,-5
O=S(=O)(c1ccccc1)C(Br)S(=O)(=O)c1ccccc1,·,·,·,·,11,·,·,·,·,·
CCOc1cc2c(cc1OCC)C(c1ccc(F)cc1)NCC2 (stereo not given),3,-3,-7,·,25,·,·,·,·,·

# Screens as filed in PubChem BioAssay.
